Drawing on PubChem BioAssay, this text covers z-score and composite z-score for nine compounds.

The nature of test [1]: E. coli DRC41 culture turbidity changes, primary screen, E. coli filamentation inducer project, strain DRC41, OD650, 48 h (AID 1152).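 Note: E. coli MC1000 strain DRC41 lacking acrAB efflux pump and sulA.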 Conditions: E. coli DRC41 (acrAB sulA), higher = more signal, called active from +8 up or from −8 down.
The nature of test [2]: small-molecule binders of probe aLefty1, primary screen, biochemical, small-molecule microarray, 635/667 nm fluorescence (AID 1153).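 Note: score merges spot fluorescence with signal-to-noise ratio from the scanned slide images.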 The following applies: higher = more signal.
A short description of test [3]: PSAC antagonists in infected red cells, primary screen, cell-based, P. falciparum Indochina, OD700, 1 h (AID 1154). Conditions: P. falciparum Indochina infected RBC osmotic lysis, higher = more signal, called active from +8 up or from −8 down.
A short description of test [4]: PSAC antagonists in infected red cells, primary screen, cell-based, P. falciparum Indochina, OD700, 2 h (AID 1155).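 Note: lysis reports solute entry through the parasite surface anion channel PSAC; channel blockers reduce lysis of infected cells.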 The following applies: P. falciparum Indochina infected erythrocytes, osmotic lysis OD700; higher = more signal, called active from +8 up or from −8 down.
Test [5] can be described thus: osmotic lysis modulators in infected erythrocytes, primary screen, PSAC antagonist project, cell-based, P. falciparum Indochina, OD700, 3 h (AID 1156). The following applies: higher = more signal, called active from +8 up or from −8 down.
A short description of test [6]: PSAC antagonists in infected red cells, primary screen, cell-based, P. falciparum Indochina, OD700, 18 h (AID 1157). The following applies: P. falciparum Indochina infected erythrocytes, osmotic lysis OD700, 18 h; higher = more signal, called active from +8 up or from −8 down.
Test [7] in a line: modulators of S6 phosphorylation in cells, primary screen, cell-based, A549, cytoblot, luminescence, serum-stimulated (AID 1158).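 Note: serum-stimulated A549 lung adenocarcinoma cells; signal is phosphorylated S6 detected by cytoblot immunostaining with HRP secondary.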 Conditions: A549 phospho-S6 cytoblot, 5 h, higher = more signal.
Test [8] deals with NADPH oxidase 2 (Homo sapiens) (UniProt P04839). In words: NOX2-dependent H2O2 signal modulators, primary screen, NOX inhibitor project, cell-based, HEK293-NOX2, PMA-stimulated, Amplex Red fluorescence (AID 1159). Note: test concentration not given here. The following applies: 45 min, higher = more signal, called active from +8 up or from −8 down.
NADPH oxidase 2 (Homo sapiens), sequence (P04839 whole entry, looked up): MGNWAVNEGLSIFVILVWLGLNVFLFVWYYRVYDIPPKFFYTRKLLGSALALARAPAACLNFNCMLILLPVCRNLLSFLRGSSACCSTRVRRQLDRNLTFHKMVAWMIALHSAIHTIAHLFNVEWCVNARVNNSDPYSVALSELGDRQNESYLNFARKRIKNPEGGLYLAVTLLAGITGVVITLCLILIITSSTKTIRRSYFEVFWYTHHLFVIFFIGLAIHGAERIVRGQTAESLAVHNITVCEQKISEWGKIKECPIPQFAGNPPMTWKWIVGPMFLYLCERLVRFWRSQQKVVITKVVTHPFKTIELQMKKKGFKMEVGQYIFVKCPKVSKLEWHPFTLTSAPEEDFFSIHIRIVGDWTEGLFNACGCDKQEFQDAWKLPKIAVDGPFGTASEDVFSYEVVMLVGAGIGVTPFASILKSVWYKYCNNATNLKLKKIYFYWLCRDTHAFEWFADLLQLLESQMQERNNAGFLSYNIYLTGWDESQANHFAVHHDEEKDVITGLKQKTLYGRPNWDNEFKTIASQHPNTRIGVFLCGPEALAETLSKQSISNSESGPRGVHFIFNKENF
Test [9] addresses NADPH oxidase 4 (Homo sapiens) (UniProt Q9NPH5). In words: NOX4-dependent H2O2 signal modulators, primary screen, NOX inhibitor project, cell-based, HEK293-NOX4, tetracycline-induced, Amplex Red fluorescence (AID 1160). The following applies: 45 min, higher = more signal, called active from +8 up or from −8 down.
For test [10], the target named is NADPH oxidase 5 (Homo sapiens) (UniProt Q96PH1). In words: NOX5-dependent H2O2 signal modulators, primary screen, NOX inhibitor project, cell-based, HEK293-NOX5, Amplex Red fluorescence (AID 1161). Conditions: HEK293-NOX5, ionomycin, 45 min, higher = more signal.
NADPH oxidase 5 (Homo sapiens), sequence (Q96PH1 whole entry, looked up): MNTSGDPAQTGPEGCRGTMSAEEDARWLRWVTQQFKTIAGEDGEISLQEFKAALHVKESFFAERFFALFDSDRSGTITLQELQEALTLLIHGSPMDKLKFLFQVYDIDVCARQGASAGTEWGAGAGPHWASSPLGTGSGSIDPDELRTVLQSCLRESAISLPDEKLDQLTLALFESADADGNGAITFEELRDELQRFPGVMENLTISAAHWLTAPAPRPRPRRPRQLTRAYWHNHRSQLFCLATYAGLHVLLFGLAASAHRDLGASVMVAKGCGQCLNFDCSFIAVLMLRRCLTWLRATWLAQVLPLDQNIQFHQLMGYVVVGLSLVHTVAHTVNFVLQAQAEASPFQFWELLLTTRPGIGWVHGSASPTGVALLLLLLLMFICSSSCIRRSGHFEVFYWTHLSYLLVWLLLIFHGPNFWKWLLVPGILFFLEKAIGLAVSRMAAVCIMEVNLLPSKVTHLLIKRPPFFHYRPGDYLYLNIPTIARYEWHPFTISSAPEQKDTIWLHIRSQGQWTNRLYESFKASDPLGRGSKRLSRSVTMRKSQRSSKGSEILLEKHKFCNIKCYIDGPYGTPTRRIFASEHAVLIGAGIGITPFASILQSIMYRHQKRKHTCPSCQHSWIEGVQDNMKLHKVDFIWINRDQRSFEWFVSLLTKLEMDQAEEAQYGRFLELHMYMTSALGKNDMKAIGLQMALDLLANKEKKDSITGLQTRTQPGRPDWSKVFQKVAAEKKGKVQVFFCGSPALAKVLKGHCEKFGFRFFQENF
Test [11] can be described thus: A549 cell viability effects, profiling panel, calcein-AM fluorescence, 48 h, basal (AID 1162). Note: test concentration not given here. Conditions: higher = more signal.
Test [12] can be described thus: adipocyte viability effects, profiling panel, cell-based, 3T3-L1 adipocytes, calcein-AM fluorescence, 48 h, basal (AID 1163). Note: test concentration not given here. Conditions: 3T3-L1 adipocytes viability, higher = more signal.
Test [13] in a line: HepG2 cell viability effects, profiling panel, calcein-AM fluorescence, 48 h, basal (AID 1164). Note: test concentration not given here. Conditions: higher = more signal.
Test [14] is described as follows: MM1S cell viability effects, profiling panel, calcein-AM fluorescence, 48 h, basal (AID 1165).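 Note: viability of MM1S multiple myeloma cells under basal unstimulated conditions; test concentration not given here.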 The following applies: higher = more signal.
Test [15] is described as follows: basal RPMI8226 viability, no added stimulus, profiling panel, cell-based, calcein-AM fluorescence, 48 h, PK04 Diversity Set (AID 1166).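 Note: cells grown under basal conditions without added stimulus; test concentration not given here.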 Conditions: RPMI8226 myeloma viability, higher = more signal.
Test [16] can be described thus: basal HepG2 mitochondrial membrane potential changes, profiling panel, cell-based, JC-1 fluorescence, 24 h, 100 nL compound (AID 1167). Note: test concentration not given here. The following applies: higher = more signal.
A short description of test [17]: basal 3T3-L1 adipocyte mitochondrial potential changes, profiling panel, cell-based, JC-1 fluorescence, 3T3-L1 adipocytes, 24 h, 100 nL compound (AID 1168). Note: test concentration not given here. The following applies: JC-1 mitochondrial fluorescence, higher = more signal, called active from +8 up or from −8 down.
Test [18] can be described thus: basal RPMI8226 mitochondrial membrane potential changes, profiling panel, cell-based, JC-1 fluorescence, 24 h, 100 nL compound (AID 1169). Note: test concentration not given here. Conditions: RPMI8226 myeloma, JC-1 mitochondrial potential fluorescence, higher = more signal.
Test [19] is described as follows: basal MM1S mitochondrial membrane potential changes, profiling panel, cell-based, JC-1 fluorescence, 24 h, 100 nL compound (AID 1170). Note: test concentration not given here. The following applies: higher = more signal.
The nature of test [20]: A549 lung cancer cell viability effects, profiling panel, resazurin fluorescence, 24 h, PK04 Diversity Set (AID 1171). Note: test concentration not given here. The following applies: higher = more signal, called active from +8 up or from −8 down. A general note: Alamar Blue is a resazurin reagent that responds to reducing activity.

Activity calls are given as the source filed them.

NADPH oxidase 4 (Homo sapiens), sequence (Q9NPH5 whole entry, looked up): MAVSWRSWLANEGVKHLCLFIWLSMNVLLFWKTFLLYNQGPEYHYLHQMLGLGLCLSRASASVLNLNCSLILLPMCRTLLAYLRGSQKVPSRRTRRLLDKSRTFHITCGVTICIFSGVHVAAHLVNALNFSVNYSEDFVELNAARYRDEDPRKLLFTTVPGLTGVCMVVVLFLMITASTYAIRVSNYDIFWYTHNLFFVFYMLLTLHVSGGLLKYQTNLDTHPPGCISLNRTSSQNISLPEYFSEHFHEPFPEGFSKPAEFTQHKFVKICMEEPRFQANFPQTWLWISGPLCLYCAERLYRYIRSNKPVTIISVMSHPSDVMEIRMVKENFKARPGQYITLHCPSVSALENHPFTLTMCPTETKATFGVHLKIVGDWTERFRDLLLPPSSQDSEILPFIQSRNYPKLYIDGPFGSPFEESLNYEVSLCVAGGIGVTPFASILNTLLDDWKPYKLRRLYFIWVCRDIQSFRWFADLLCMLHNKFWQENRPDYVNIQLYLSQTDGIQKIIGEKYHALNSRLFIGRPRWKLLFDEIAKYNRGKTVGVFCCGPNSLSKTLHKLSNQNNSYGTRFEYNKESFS

Consider `O=C1N(Cc2ccccc2)c2ccccc2C[C@@]12COC(c1ccc(OCCCO)cc1)=N2`, for which the z-score in [1] was 0.0226 (inactive); in test [3], 25.5 (active); in test [4], 10.1 (active); in test [5] it was 3.4 (inactive); in test [6] it was 1.33 (inactive); in test [7], 0.255. Also, the z-score was -0.231 (inactive) in test [8]; -0.221 (inactive) in test [9]; -1.79 in test [10]; -0.633 in [11]; 0.629 in [12]; -0.409 in test [13]. The z-score is -2.94 in [14]; -1.19 in test [15]; -1.08 in test [16]; -0.382 (inactive) in [17]; -0.907 in test [18]; -0.589 in [19]. For the same compound, the z-score in [20] is 1.41 (inactive). Besides, the composite z-score in [2] is 0.391.

For the compound `CN1C(=O)C2C(C1=O)C1C=C(c3ccc(CO)cc3)C2C(C2CC2)N1C` (stereo not given), the z-score was 0.235 (inactive) in test [1]; 0.773 (inactive) in [3]; 0.892 (inactive) in test [4]; 0.472 (inactive) in test [5]; 0.184 (inactive) in [6]; 0.691 in test [7]. Besides, the z-score in test [8] was -1.19 (inactive); in test [9], -0.394 (inactive); in test [10] it was 0.163; in [11] it was 0.632; in [12] it was 1.29; in test [13] it was -0.799. Also, the z-score in test [14] was 0.535; in test [15] it was -0.594; in test [16], 0.399; in test [17], -0.768 (inactive); in [18] it was 0.178; in test [19], -0.0509. In addition, the z-score in test [20] was -0.694 (inactive). Moreover, in [2], the composite z-score was -0.177.

For `Cc1ccc(N2C(=O)c3ccccc3[C@](C)(C(=O)NCCCN(C)C)[C@@H]2c2ccc(CO)cc2)nc1`, the z-score in test [1] was -0.666 (inactive); in test [3] it was 1.23 (inactive); in test [4], 0.0681 (inactive); in test [5], 0.386 (inactive); in [6], -0.135 (inactive); in [7], -0.0873. In addition, the z-score in [8] is 0.627 (inactive); in [9] it was 0.631 (inactive); in test [10], 0.199; in [11] it was 0.235; in [12], 0.85; in test [13], -0.153. Moreover, the z-score in test [14] was -0.629; in test [15], -0.444; in [16], -0.53; in [17], -0.419 (inactive); in test [18], -0.884; in test [19], -0.29. Besides, the z-score in [20] is 0.31 (inactive). In test [2], the composite z-score is -0.0058.

For the compound `CCCCCCc1nc(-c2ccc(-c3ccc(Cl)c(Cl)c3)o2)cc2c1[Si](C(C)C)(C(C)C)OC2`, the z-score is 0.615 (inactive) in test [1]; 3.45 (inactive) in [3]; 0.259 (inactive) in test [4]; 0.78 (inactive) in test [5]; -0.84 (inactive) in test [6]; 1.6 in test [7]. For the same compound, the z-score in test [8] was -5.23 (inactive); in test [9], -4.25 (inactive); in test [10], -7.11; in test [11] it was -0.567; in test [12] it was 1.84; in [13], -0.0442. In addition, the z-score was -3 in test [14]; -4.4 in test [15]; -1.24 in test [16]; 0.771 (inactive) in test [17]; -0.934 in test [18]; -1.23 in test [19]. For the same compound, the z-score in test [20] is 1.19 (inactive). The compound further registered a composite z-score in [2] of -0.193.

As for `CC(C)=CCCC(C)=CC(O)C1C=CC2C(=O)NC(=O)C2N1Nc1ccccn1` (stereo not given), the z-score in test [1] is -0.255 (inactive); in test [3], 0.494 (inactive); in test [4] it was -0.531 (inactive); in [5], -0.725 (inactive); in test [6] it was -1.94 (inactive); in test [7], 0.585. The z-score in [8] was -0.637 (inactive); in test [9] it was -1.61 (inactive); in test [10], -0.467; in test [11], 0.531; in test [12], -0.446; in test [13], 1.29. In addition, the z-score is 0.617 in test [14]; 0.586 in test [15]; -0.23 in [16]; -0.503 (inactive) in test [17]; 0.333 in test [18]; 0.0809 in test [19]. The z-score in [20] is -1.39 (inactive). In test [2], this compound had a composite z-score of -0.864.

`C=CCC(OC(C)=O)[C@@H]1[C@@H](N(Cc2cc3ccccc3o2)C(=O)Cc2ccc(OC)cc2)c2cc(OCCCO)ccc2N1C(=O)c1ccc2ccccc2n1` (stereo not given in full): the z-score in test [1] is 0.697 (inactive); in test [3], 2.75 (inactive); in test [4] it was 0.567 (inactive); in [5], 0.867 (inactive); in [6] it was 0.186 (inactive); in [7], 0.856. In addition, the z-score in test [8] was 0.226 (inactive); in test [9] it was -1.14 (inactive); in test [10], 1.52; in test [11], 0.542; in test [12], 1.46; in test [13], 1.26. The z-score in test [14] is 0.307; in test [15], -1.63; in test [16] it was 2.31; in test [17], -0.106 (inactive); in [18], -0.617; in test [19], 0.576. The z-score in test [20] is -0.719 (inactive). In test [2], this compound gave a composite z-score of 0.231.

For the compound `C=CC1c2cc(O)c(OC)cc2CCN1C` (stereo not given), the z-score in test [1] is -0.664 (inactive); in test [3], 0.994 (inactive); in [4] it was -0.152 (inactive); in test [5] it was -0.969 (inactive); in test [6], -0.214 (inactive); in test [7], -0.466. The z-score was -4.27 (inactive) in [8]; -2.63 (inactive) in test [9]; -3.08 in [10]; -1.24 in test [11]; 0.281 in test [12]; 0.0372 in test [13]. Further, the z-score was 0.121 in [14]; 0.212 in test [15]; -1.17 in test [16]; -0.82 (inactive) in test [17]; 0.222 in test [18]; -0.67 in [19]. In addition, the z-score in test [20] was -0.535 (inactive). The same compound returned a composite z-score in test [2] of -0.101.

Take `O=C1C[C@@](C(=O)O)(c2ccc([N+](=O)[O-])cc2)[C@@H](c2ccc(CO)cc2)N1C1CCCCC1`: the z-score was -0.485 (inactive) in test [1]; 5.95 (inactive) in test [3]; 0.732 (inactive) in test [4]; 2.38 (inactive) in test [5]; 0.646 (inactive) in test [6]; 0.197 in test [7]. For the same compound, the z-score in test [8] was -0.127 (inactive); in test [9], -1.27 (inactive); in test [10] it was 0.369; in [11] it was 0.903; in test [12], -0.0886; in test [13], -0.28. In addition, the z-score in [14] was -1.43; in test [15] it was -2.67; in test [16], 0.969; in test [17] it was -1.22 (inactive); in test [18], -0.145; in test [19], -0.247. Also, the z-score in [20] was 0.361 (inactive). This compound displayed a composite z-score in test [2] of 0.0984.

For `C=CCC(OC(C)=O)[C@@H]1[C@@H](N(Cc2ccc(-c3cccc(C(F)(F)F)c3)o2)C(=O)c2ccc(-c3ccccc3)cc2)c2cc(OCCCO)ccc2N1C(=O)c1ccc2ccccc2c1` (stereo not given in full), the z-score in [1] was -0.251 (inactive); in test [3], 0.7 (inactive); in test [4] it was -0.125 (inactive); in test [5], 1.36 (inactive); in test [6] it was 0.408 (inactive); in [7], 0.921. Further, the z-score is -1.99 (inactive) in [8]; -1.98 (inactive) in [9]; -1.09 in [10]; 0.965 in test [11]; 1.28 in test [12]; 0.612 in test [13]. In addition, the z-score was 0.0723 in test [14]; -0.164 in test [15]; 2.76 in test [16]; -0.081 (inactive) in test [17]; 0.677 in [18]; 0.681 in [19]. Also, the z-score in test [20] is 0.919 (inactive). In addition, in [2], the composite z-score was found to be 0.0718.
